Data: the OligoGym collection

These sequences were tested against POLH (assay: pooled miR-30 sensor sort-seq; sequence = guide strand). Conditions: shRNA.
Further: reference of the scale not given here.

Sequence	sensor-assay potency score (higher = more potent)
TATTGTGTGAAATTCCAGCTGA	0.557
TTGCTTTAGAGGATTCTTCTAG	-0.177
TAACTTTCTGCCTTTCTGCAGC	-0.259
TTGTACTGTACAACTGCACAAG	-0.852
TATCAATCTGAAGAGAATCGAG	-0.521
ATAACTTCTTAGCATCATCTGC	-0.998
TAACTTCTTAGCATCATCTGCC	0.509

The sequences below were run against POLN in the same assay as above. Conditions: shRNA.

Sequence	sensor-assay potency score (higher = more potent)
TGACTTGATCTTGTGAACCTGC	0.614
TTTGTTTACTTGTTTTCTCTGA	-0.00359
TTCATTATTTATATTCTCCATT	-0.758
TTGATCTTGTGAACCTGCCTGT	0.754
TAATGGATGAAGGTCTCGCAGA	-0.869
TTATAAGAAACCGTTCTCCTGC	0.596
TCTATTTGAATGTAGATGCATG	-0.558
TTTACTAACACCACAATTCCTC	-0.28
TTTTTGGTCAGCAGACAGCTGA	-1.02
TTGCTCGTTATAAGAAACCGTT	-0.677
TTGCCATAAACCATAATCCTTC	-1.02

What follows are sequences tested against POLR2B in the same assay as above. Conditions: shRNA.

Sequence	sensor-assay potency score (higher = more potent)
TAAAAGATTAGAAATCTTCTGC	0.528
TAGTGCAACATTCTGTTCTTGG	0.768
TTTTCTCTTTAGTAACACCAGG	-1.3
TATTATGCAACTGTCTTGGTTT	-0.109
TTCTAAAATATCTCTGTCGGAC	-0.797
TTTCTCTTTAGTAACACCAGGC	-0.352
TTCTTTTTGTAAAACTTCCTTT	-0.613
TATCAAACCATCATCATCCAGC	-0.225
TATATGTGGAACAATAAGCTAC	-0.462
TTTTACAAAATTTATATCCTTC	0.417
TAGGAACTGATTACAATCCAGC	-0.664
AAGATTGCAAACATGAACCTGA	0.822

What follows are sequences tested against POLR3B in the same assay as above. Conditions: shRNA.

Sequence	sensor-assay potency score (higher = more potent)
TAAATTTTTTGAACAAGTCTTC	-0.054
TAGCTCATCACAGCAACTGTTG	-0.674
TATCCTTTAGGTCACATCCATC	-1.12
TAACAATGAAGTAGCCACCTGG	-0.287
TTAAGTACCACATAGGGTCAGC	-0.683
TTACATTGAAGCTTTCTTCAAC	0.0741
TTGGTGTATCGTTTCAACGTAC	-0.297
TTGACAATTATGTAGGGTCTGC	-0.266
TATATGAGTCTGTTGCTCCTTT	0.252
TTTATTAATTGTGTGTTCGTAC	0.467
